Values without a mark were called inactive. The source made the active and inactive calls. Cut-off read from the data, not from the text of the source, unless noted: active = inhibition above about 30%; inactive = the rest.
What was measured:
[1] = target: Nuclear receptor coactivator 3 (Homo sapiens) (UniProt Q9Y6Q9); assay: SRC3 coactivator transcriptional activity inhibitors, confirmation, cell-based, luminescence, quadruplicate (AID 588792;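 active = mean inhibition over 43.08%, the solvent-only control mean plus 3 SD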;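 note: 0% = DMSO treated cells and 100% = gossypol at 36 µM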); settings: HEK293 GAL4-SRC3 luciferase reporter, at 3.6 µM, stronger effect = higher value
[2] = tested on: transactivating tegument protein VP16 (Human herpesvirus 1), Gal4-VP16 luciferase reporter; assay: VP16 transactivation inhibitors, counter-screen for SRC3 inhibitor project, cell-based, luminescence, high throughput (AID 588794); settings: mammalian cells, VP16-driven luciferase reporter luminescence; at 3.6 µM; stronger effect = higher value
[3] = target: Nuclear receptor coactivator 1 (Homo sapiens) (UniProt Q15788); assay: SRC1 coactivator transcriptional activity inhibitors, confirmation, cell-based, luminescence, quadruplicate (AID 588820;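 active = mean inhibition above 46.68%, the untreated control wells mean plus 3 SD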;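 note: 0% = DMSO wells and 100% = gossypol 36 µM treated wells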); settings: HEK293 GAL4-SRC1 luciferase reporter, at 3.6 µM, stronger effect = higher value
[4] = VP16 transactivation inhibitors, counter-screen for SRC1 inhibitor project, cell-based, luminescence, high throughput (AID 588824; in the data active = inhibition above about 25%); settings: cell-based VP16 transactivation luciferase luminescence; at 3.6 µM; stronger effect = higher value
[5] = StAR promoter reporter inhibitors, counter-screen for LRH-1 inverse agonist project, cell-based, luminescence, high throughput (AID 651611; in the data active = inhibition above about 28%); settings: StAR promoter luciferase reporter counterscreen, at 3.6 µM, stronger effect = higher value
[6] = target: Nuclear receptor subfamily 5 group A member 2 (Homo sapiens) (UniProt O00482); assay: LRH-1 (NR5A2) inverse agonists, retest, confirmation, cell-based, luminescence (AID 651613; in the data active = inhibition above about 42%;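 note: HEK293T cells co-transfected with LRH-1 and StAR promoter luciferase reporter; 0% = vehicle wells and 100% = parental cells lacking receptor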); settings: cell-based LRH-1 luciferase reporter, inverse agonism; at 3.6 µM; stronger effect = higher value
[7] = target: Steroidogenic factor 1 (Homo sapiens) (UniProt Q13285); assay: SF1 (NR5A1) inverse agonists, counter-screen for LRH-1 inverse agonist project, cell-based, luminescence, high throughput (AID 651614; in the data active = inhibition above about 44%;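 note: cells cotransfected with StAR promoter reporter and SF1 expression vector; 0% = vehicle on cells with receptor and 100% = vehicle on cells lacking receptor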); settings: cell-based SF1 luciferase reporter, at 3.6 µM, stronger effect = higher value
[8] = VP16 transactivation reporter inhibitors, counter-screen for LRH-1 inverse agonist project, cell-based, luminescence, high throughput (AID 651615; in the data active = inhibition above about 33%); settings: Gal4-VP16 luciferase reporter cells, at 3.6 µM, stronger effect = higher value

Steroidogenic factor 1 (Homo sapiens), sequence (Q13285 whole entry, looked up, the tested form may be a part): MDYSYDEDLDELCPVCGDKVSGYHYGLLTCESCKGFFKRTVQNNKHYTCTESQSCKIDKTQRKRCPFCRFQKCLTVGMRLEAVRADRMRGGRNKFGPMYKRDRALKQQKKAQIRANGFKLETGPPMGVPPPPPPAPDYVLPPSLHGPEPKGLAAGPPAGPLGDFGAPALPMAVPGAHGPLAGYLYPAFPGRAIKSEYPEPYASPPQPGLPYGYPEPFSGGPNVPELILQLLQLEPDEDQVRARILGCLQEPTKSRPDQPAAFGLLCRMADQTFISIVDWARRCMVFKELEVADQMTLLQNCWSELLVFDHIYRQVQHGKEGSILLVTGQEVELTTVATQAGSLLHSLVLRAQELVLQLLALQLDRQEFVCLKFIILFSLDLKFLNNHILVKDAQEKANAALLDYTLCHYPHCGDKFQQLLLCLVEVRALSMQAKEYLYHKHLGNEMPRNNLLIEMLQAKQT
Nuclear receptor coactivator 3 (Homo sapiens), sequence (Q9Y6Q9 whole entry, looked up, the tested form may be a part): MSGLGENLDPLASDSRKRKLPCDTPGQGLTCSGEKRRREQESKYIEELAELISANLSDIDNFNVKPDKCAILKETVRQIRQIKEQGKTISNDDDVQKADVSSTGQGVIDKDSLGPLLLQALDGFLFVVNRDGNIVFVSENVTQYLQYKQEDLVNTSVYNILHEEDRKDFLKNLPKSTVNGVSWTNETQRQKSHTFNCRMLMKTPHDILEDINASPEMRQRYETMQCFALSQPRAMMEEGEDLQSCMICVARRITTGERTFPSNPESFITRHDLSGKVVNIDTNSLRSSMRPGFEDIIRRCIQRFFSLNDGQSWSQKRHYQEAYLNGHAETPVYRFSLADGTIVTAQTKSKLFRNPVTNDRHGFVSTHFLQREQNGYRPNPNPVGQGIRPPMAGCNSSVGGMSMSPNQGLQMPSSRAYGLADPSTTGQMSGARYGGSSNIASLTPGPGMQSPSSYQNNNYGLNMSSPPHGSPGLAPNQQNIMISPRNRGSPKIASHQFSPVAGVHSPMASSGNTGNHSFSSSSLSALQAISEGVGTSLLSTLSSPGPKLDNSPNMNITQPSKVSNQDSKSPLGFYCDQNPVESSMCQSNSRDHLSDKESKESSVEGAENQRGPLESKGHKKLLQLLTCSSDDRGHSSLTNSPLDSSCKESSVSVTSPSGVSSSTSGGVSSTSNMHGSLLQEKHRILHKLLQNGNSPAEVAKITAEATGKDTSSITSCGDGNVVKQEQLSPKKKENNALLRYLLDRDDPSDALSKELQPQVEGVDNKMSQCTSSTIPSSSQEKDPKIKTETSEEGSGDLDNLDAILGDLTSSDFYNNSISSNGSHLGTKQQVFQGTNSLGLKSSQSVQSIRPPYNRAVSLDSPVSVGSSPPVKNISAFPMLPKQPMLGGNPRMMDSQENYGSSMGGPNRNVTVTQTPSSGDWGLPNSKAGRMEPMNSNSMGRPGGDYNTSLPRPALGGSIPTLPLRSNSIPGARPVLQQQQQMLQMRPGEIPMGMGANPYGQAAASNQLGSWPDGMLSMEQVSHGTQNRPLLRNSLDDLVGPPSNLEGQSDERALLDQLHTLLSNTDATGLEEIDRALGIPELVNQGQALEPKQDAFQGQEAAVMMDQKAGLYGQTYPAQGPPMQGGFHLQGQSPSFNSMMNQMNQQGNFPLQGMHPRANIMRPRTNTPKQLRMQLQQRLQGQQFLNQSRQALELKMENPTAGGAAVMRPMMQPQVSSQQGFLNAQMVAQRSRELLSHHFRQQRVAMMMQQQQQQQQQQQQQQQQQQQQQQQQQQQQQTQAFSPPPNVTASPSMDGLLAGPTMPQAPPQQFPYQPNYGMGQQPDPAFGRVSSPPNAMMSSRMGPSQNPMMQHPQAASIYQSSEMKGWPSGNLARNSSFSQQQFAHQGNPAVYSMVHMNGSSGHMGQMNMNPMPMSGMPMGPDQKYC
Nuclear receptor coactivator 1 (Homo sapiens), sequence (Q15788 whole entry, looked up, the tested form may be a part): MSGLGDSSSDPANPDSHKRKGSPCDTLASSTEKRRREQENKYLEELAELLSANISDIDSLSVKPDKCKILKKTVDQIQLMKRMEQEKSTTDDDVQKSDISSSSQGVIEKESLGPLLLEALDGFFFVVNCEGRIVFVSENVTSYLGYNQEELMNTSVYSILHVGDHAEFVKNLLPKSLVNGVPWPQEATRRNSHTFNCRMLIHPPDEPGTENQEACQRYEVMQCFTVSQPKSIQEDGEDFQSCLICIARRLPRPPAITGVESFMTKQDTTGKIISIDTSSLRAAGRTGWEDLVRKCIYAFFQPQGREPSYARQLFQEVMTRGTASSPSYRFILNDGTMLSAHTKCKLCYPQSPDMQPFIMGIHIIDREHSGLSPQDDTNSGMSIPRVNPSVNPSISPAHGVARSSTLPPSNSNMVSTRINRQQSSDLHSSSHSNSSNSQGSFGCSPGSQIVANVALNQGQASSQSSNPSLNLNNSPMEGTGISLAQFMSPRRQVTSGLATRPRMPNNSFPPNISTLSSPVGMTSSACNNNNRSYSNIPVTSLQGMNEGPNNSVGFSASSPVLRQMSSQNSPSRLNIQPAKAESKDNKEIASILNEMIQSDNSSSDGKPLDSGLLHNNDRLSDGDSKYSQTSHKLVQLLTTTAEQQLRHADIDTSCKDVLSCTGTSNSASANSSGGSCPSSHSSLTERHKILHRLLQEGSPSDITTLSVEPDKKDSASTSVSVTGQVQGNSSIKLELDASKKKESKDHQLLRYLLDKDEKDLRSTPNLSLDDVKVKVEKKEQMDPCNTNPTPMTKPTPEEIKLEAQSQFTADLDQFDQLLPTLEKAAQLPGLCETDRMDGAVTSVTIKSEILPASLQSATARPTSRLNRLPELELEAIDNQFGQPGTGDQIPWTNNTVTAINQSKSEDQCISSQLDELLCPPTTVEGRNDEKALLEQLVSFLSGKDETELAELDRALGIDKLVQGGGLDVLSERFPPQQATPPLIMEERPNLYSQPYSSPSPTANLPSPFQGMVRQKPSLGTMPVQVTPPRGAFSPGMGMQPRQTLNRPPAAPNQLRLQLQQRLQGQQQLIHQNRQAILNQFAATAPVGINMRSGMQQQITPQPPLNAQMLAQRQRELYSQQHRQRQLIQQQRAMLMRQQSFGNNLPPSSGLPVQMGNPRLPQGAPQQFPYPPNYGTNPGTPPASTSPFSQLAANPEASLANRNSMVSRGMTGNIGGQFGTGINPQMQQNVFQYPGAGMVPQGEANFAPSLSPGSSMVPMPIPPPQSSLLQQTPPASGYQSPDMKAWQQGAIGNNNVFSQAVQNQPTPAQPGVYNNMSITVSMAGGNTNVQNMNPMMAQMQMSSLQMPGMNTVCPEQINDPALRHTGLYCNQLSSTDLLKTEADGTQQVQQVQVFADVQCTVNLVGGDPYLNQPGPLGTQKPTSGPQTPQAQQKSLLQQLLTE
Nuclear receptor subfamily 5 group A member 2 (Homo sapiens), sequence (O00482 whole entry, looked up): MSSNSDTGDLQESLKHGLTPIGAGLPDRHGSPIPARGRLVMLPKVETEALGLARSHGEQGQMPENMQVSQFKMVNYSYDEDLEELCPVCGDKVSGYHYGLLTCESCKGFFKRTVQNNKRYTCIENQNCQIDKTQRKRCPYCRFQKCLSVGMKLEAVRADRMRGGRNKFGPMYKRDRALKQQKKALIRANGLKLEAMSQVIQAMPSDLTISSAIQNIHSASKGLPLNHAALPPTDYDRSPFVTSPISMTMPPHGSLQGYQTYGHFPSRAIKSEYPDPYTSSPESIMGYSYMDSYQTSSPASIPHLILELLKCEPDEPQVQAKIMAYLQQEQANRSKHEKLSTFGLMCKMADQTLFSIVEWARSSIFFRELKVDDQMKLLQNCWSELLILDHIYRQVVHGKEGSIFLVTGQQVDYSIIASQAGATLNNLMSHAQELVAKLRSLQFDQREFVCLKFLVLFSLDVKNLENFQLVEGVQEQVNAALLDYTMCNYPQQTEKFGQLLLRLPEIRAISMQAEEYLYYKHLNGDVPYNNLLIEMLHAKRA

SMILES | inhibition [1] | inhibition [2] | inhibition [3] | inhibition [4] | inhibition [5] | inhibition [6] | inhibition [7] | inhibition [8]
OCC1OC(n2cnc3c(NCc4ccco4)ncnc32)C(O)C1O (stereo not drawn) | 71.1% (active) | 53.4% (active) | 33.5% | 48.7% (active) | 65.1% (active) | 60.3% (active) | 85.7% (active) | 67.7% (active)
CCOc1cc(/C=C2\CN(CC)C/C(=C\c3ccc(O)c(OCC)c3)C2=O)ccc1O | 65.4% (active) | 62.4% (active) | 4.46% | 51.8% (active) | 47.3% (active) | 91.2% (active) | 87.2% (active) | 82.6% (active)
CN(C)c1ccc(/C=C/c2ccc3c4ccccc4ccc3[n+]2-c2ccccc2)cc1 | 70.9% (active) | 82.3% (active) | 50.2% (active) | 79.4% (active) | 71.9% (active) | 104% (active) | 92.5% (active) | 83% (active)
O=c1[nH]cnc2c1nnn2C1OC(CO)C(O)C1O (stereo not drawn) | 59% (active) | 15.3% | -5.97% | 17% | 69.7% (active) | 78.6% (active) | 71.1% (active) | 27.1%
COc1ccc(-c2cn(-c3ccc(OC)cc3)c3[n+]2-c2ccccc2CC3)cc1 | 46.3% (active) | 55.9% (active) | 34.7% | 59.9% (active) | 40.8% (active) | 88.8% (active) | 82.3% (active) | 77.8% (active)
CC1Cc2cc(-c3csc(NC(=O)Cc4cccs4)n3)ccc2N1S(C)(=O)=O (stereo not drawn) | 14.4% | 42.5% (active) | -1.43% | 57.8% (active) | 47.4% (active) | 63.7% (active) | 62% (active) | 69.9% (active)

Source: PubChem BioAssay
